Source: PubChem BioAssay (NCATS)
Results filed as inconclusive are left out. Activity calls are given as the source filed them. Calls come from the whole dose curve; as a rule, active = well fitted activation curve with a large enough effect; inconclusive = small, poorly fitted or top-dose-only effect, or another doubt; inactive = no such curve, though single readings can be large or run the other way.

The molecules below were run against Rap guanine nucleotide exchange factor 3 (Homo sapiens) (UniProt O95398) (assay: Counterscreen qHTS for agonist of cAMP-regulated guanine nucleotide exchange factor 3 (EPAC1) (AID 1645889; note: nearly all actives have a fitted effect of over 40% in size; for activation: % of control where 0% means no effect)). Settings: EPAC1 Rap1B-BODIPY-GDP exchange, fluorescence; series mostly up to 154 µM.
Procedure, shortened: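 Rap1B–BODIPY-GDP (250 nM) with 50 uM GDP; compounds pin-transferred to 9.74 nM–152 uM final (activator) or from 7.32 nM upwards (inhibitor). Fluorescence Ex/Em 480/540 nm read at 5 and 30 min, then after adding cAMP or buffer, at room temperature.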
Potency is the fitted concentration of half-maximal effect.

Structure (SMILES) | Potency | activation
COc1ccc2c3c(cccc13)C(=O)CC2 | 31.6 µM (active) | –
CC1=Nc2ccccc2/C1=C\c1nc(-c2ccc(F)cc2)oc1O | 25.1 µM (active) | –
Cc1nn(C)c(C)c1N1C(=O)c2cccc3c(N)ccc(c23)C1=O | 11.2 µM (active) | –
COCCn1c2nc(=O)n(-c3ccccc3)c(=O)c-2nc2ccccc21 | 39.8 µM (active) | –
Cc1ccc[n+](-c2nc([O-])sc2C=O)c1 | 39.8 µM (active) | –
O=C(O)c1ccccc1C1=Nc2ccc(O)cc2Oc2cc(O)ccc21 | 15.8 µM (active) | –
Cc1ccccc1C(=O)Nc1ccc(C(=O)OCc2cc(=O)n3c4c(sc3n2)CCCC4)cc1 | inactive | –
Cc1cc(/C=C2\SC(=S)N(C)C2=O)c(C)n1-c1ccccc1O | 89.1 µM (active) | –
N#Cc1c(-c2cccs2)nc(SCC(=O)c2ccc(Br)cc2)[nH]c1=O | – | 12.5% [at 30.8 µM] (inactive)
Cc1cccc(N2C(=O)c3cccc4c(N)ccc(c34)C2=O)c1 | 70.8 µM (active) | –
Cc1ccc2oc(=O)c(/C=C(\O)c3ccccc3)nc2c1 | – | 12.5% [at 30.8 µM] (inactive)
CCC1(c2ccccc2)NC(=O)N(CC(=O)Nc2ccc(OC)nc2)C1=O (stereo unspecified) | – | 14.8% [at 30.8 µM] (inactive)
CCOc1cccc2sc(N3CCN(C(=O)C(C)(C)C)CC3)nc12 | inactive | –
Cc1ccc(OCc2nc3ccccc3n2CC(C)C)cc1 | inactive | –
CCOC(=O)C1=C(C)NC(SC)=C(C#N)C1CC(C)C (stereo unspecified) | inactive | –
Cn1nc(-c2ccccc2)c2nc3ccccc3nc21 | inactive | –
